Only some compounds are listed: those with a hit (about 4.1% of all), similar ones and a draw of the others.
ssDAF12 agonist = S. stercoralis DAF-12 nuclear receptor activators, primary screen, cell-based, luminescence, HEK293, GRIP1 co-expression, lit1-tk-luc. Nuclear hormone receptor DAF-12 (Strongyloides stercoralis). HEK293 ssDAF-12/GRIP1 lit1-tk-luc reporter; % of 3 µM dafachronic acid response. activation, % at 6.8 µM. 1% of 370,000 active. AID 652126, 2013;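 active means activation above the mean over all tested compounds plus 3 SD, cut at about 0.9% in these data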;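 further: 0% = DMSO-only wells and 100% = 3 µM delta7-dafachronic acid wells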
DAX1 inh-1 = DAX1 (NR0B1) inhibitors, primary screen, cell-based, HEK293, Gal4-DAX1, luciferase luminescence; Nuclear receptor subfamily 0 group B member 1 (Homo sapiens), P51843; HEK293 Gal4-DAX1 luciferase reporter; inhibition, % at 6.75 µM; 0.99% of 340,000 active;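 active means inhibition above the mean over all tested compounds plus 3 SD, cut at about 4.2% in these data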;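 further: 0% = DAX1-transfected cells with DMSO and 100% = empty-vector control cells with DMSO; inhibition shows as a rise in luminescence from relieved DAX1 repression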
Target sequence (P51843 207-470 limits assumed): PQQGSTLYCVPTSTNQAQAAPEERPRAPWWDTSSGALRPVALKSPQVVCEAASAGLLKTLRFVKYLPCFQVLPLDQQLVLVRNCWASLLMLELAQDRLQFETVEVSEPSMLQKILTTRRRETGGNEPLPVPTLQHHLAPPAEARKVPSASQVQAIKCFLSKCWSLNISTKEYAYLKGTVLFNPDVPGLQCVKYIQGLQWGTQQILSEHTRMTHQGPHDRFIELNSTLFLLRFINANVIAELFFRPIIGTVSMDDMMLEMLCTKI
hcDAF-12 act = H. contortus DAF-12 nuclear receptor activators, primary screen, cell-based, luminescence, HEK293, lit1-tk-luc reporter; HEK293 hcDAF-12 lit1-tk-luc reporter; 0% DMSO, 100% Δ7-dafachronic acid; activation, % at 6.8 µM; 1.4% of 370,000 active;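 active means activation above the mean of all tested compounds plus 3 SD, cut at about 5.5% in these data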;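 further: 100% = response to 3 µM Δ7-dafachronic acid high control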
DAX1 inh-2 = DAX1 (NR0B1) inhibitors on StAR promoter, primary screen, cell-based, luminescence, SF-1 (NR5A1), full-length DAX-1 | HEK293T StAR-luciferase reporter, SF-1/DAX-1 repression relief | inhibition, % at 6.8 µM | 1.1% of 370,000 active;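 active means inhibition above the mean over all tested compounds plus 3 SD, cut at about 3.6% in these data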;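 further: 0% = DAX-1 cells with DMSO and 100% = cells lacking DAX-1 with DMSO; higher inhibition means more luminescence from relief of DAX-1 repression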
hgDAF-12 ag = H. glycines DAF-12 receptor agonists, primary screen, cell-based, luminescence, HEK293, GAL4 fusion, UAS-luciferase. activation, % at 6.8 µM. Nuclear hormone receptor DAF-12 (Heterodera glycines), GAL4 fusion. 1.8% of 370,000 active. AID 687014, 2013. HEK293 GAL4-hgDAF12 UAS-luciferase reporter, agonist luminescence; normalized to butyrate control;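 active means activation above a cutoff set at the mean of all screened compounds plus 3 SD, cut at about 10% in these data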;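 further: 0% = DMSO wells and 100% = sodium butyrate wells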
An asterisk follows results filed as active.

CC1=NN(c2nc(-c3ccc(C)cc3)cs2)C(=O)C1N=Nc1ccc2ccccc2c1 (centres undefined) was read as ssDAF12 agonist 0.2, DAX1 inh-1 0.0, hcDAF-12 act 5.7*, DAX1 inh-2 0.2 and hgDAF-12 ag 4.9.
CN(Cc1ccccc1)C(=O)c1ccc(NC(=O)Cc2ccc(NC(=O)C3CCCN(C(=O)c4ccccc4)C3)cc2)cc1 (centres undefined) was read as ssDAF12 agonist -1.8, DAX1 inh-1 -1.4, hcDAF-12 act 0.5, DAX1 inh-2 -2.9 and hgDAF-12 ag -3.3.
For COc1ccc(NC(=O)Nc2ccc(OC)cc2)cc1 the results were ssDAF12 agonist 0.2, DAX1 inh-1 0.8, hcDAF-12 act 0.4, DAX1 inh-2 1.1 and hgDAF-12 ag 5.7.
`Cn1ncc(Cl)c1C(=O)NCc1ccc2c(c1)OCO2` gave ssDAF12 agonist -1.0, DAX1 inh-1 -0.9, hcDAF-12 act -1.8, DAX1 inh-2 -6.6 and hgDAF-12 ag -1.2.
Screening Nc1c(C(=O)N/N=C/c2cccnc2)oc2nc(-c3ccco3)cc(-c3ccco3)c12 returned ssDAF12 agonist 0.9*, hcDAF-12 act 2.5, DAX1 inh-2 -0.5 and hgDAF-12 ag 1.4.
Screening O=C(O)C1=C[C@@H](c2ccc3c(c2)OCO3)C[C@@H](OCc2ccc(CO)cc2)O1 returned ssDAF12 agonist -0.8, DAX1 inh-1 1.8, hcDAF-12 act -0.3, DAX1 inh-2 0.0 and hgDAF-12 ag -0.2.
For Cc1cccc(NC(=O)c2cc([N+](=O)[O-])ccc2Cl)c1O the results were ssDAF12 agonist 0.5, DAX1 inh-1 0.6, hcDAF-12 act 6.3*, DAX1 inh-2 -1.9 and hgDAF-12 ag 7.4.
Screening Cc1[nH]c2ccccc2c1Cc1n[nH]c(=S)o1 returned ssDAF12 agonist -0.4, DAX1 inh-1 4.7*, hcDAF-12 act 1.8, DAX1 inh-2 0.1 and hgDAF-12 ag 5.9.
Screening CCOc1ccc(-c2nnc(-c3ccco3)o2)cc1OCC returned ssDAF12 agonist -0.9, DAX1 inh-1 7.7*, hcDAF-12 act -0.7, DAX1 inh-2 1.1 and hgDAF-12 ag 7.4.
For COc1cccc(/C=N/c2oc(-c3ccccc3)cc2C#N)c1O the results were ssDAF12 agonist -0.8, DAX1 inh-1 0.8, hcDAF-12 act -0.5, DAX1 inh-2 -0.2 and hgDAF-12 ag 1.4.
`CCc1nc2ccc(C(=O)NCc3ccc(OC)cc3)cn2c1N(CCC(C)C)CCN(C)C` gave ssDAF12 agonist 1.2*, hcDAF-12 act 1.8, DAX1 inh-2 1.2 and hgDAF-12 ag 1.4.
Screening COc1cc2c(c(OC)c1OC)-c1ccc(SC)c(=O)cc1C(NC(=O)C(F)(F)F)CC2 (centres undefined) returned ssDAF12 agonist -0.9, DAX1 inh-1 -0.2, hcDAF-12 act 0.8, DAX1 inh-2 3.7* and hgDAF-12 ag -5.8.
For CCOC(=O)c1nn(-c2ccc([N+](=O)[O-])cc2)cc1O the results were ssDAF12 agonist -1.2, DAX1 inh-1 2.4, hcDAF-12 act -0.3, DAX1 inh-2 1.6 and hgDAF-12 ag 1.6.
Screening Nc1c(C(=O)Nc2cccc(C(=O)O)c2)sc2nc3c(cc12)CCCC3 returned ssDAF12 agonist -0.9, DAX1 inh-1 -3.8, hcDAF-12 act 2.8, DAX1 inh-2 2.8 and hgDAF-12 ag 11.1*.
CC(C)NC(=O)/C(C#N)=C/c1ccc(N(C)C)o1 was read as ssDAF12 agonist -1.6, DAX1 inh-1 5.0*, hcDAF-12 act -1.4, DAX1 inh-2 0.2 and hgDAF-12 ag 3.0.
Screening Cc1cccc(C)c1NC(=O)C(c1ccncc1)n1c(=O)c(-c2cc3ccccc3[nH]2)nc2ccccc21 (centres undefined) returned ssDAF12 agonist 1.0*, hcDAF-12 act 6.4*, DAX1 inh-2 2.5 and hgDAF-12 ag 10.6*.
`CCOCCCNC(=O)CNC(=S)N(Cc1ccccc1F)C1CCCCC1` gave ssDAF12 agonist -1.5, DAX1 inh-1 -0.9, hcDAF-12 act -2.4, DAX1 inh-2 -0.7 and hgDAF-12 ag -0.3.
`Cc1ccc(-c2csc(NC(=O)COC(=O)c3cccc(S(=O)(=O)N4CCOCC4)c3)n2)cc1` gave ssDAF12 agonist -0.6, hcDAF-12 act 1.4, DAX1 inh-2 3.6* and hgDAF-12 ag 6.5.
For COc1ccc(C2CC(c3ccc(C)o3)=NN2C(C)=O)cc1 (centres undefined) the results were ssDAF12 agonist -0.5, DAX1 inh-1 1.0, hcDAF-12 act 0.8, DAX1 inh-2 2.0 and hgDAF-12 ag 9.4.
`O=C(Cn1c(=O)c(=O)n(Cc2ccccc2)c2ccc(Cl)cc21)NCC1CCCO1` (centres undefined) gave ssDAF12 agonist -1.7, DAX1 inh-1 4.6*, hcDAF-12 act -0.3, DAX1 inh-2 1.0 and hgDAF-12 ag -0.9.
`O=[N+]([O-])c1cccc(COc2ccc(CO)cc2)c1` gave ssDAF12 agonist 2.6*, hcDAF-12 act 7.0*, DAX1 inh-2 1.9 and hgDAF-12 ag 18.8*.
For OCCNc1nc(-c2ccccc2)nc2ccccc12 the results were ssDAF12 agonist 1.1*, DAX1 inh-1 -0.2, hcDAF-12 act 0.7, DAX1 inh-2 -0.5 and hgDAF-12 ag 5.1.
For COC(=O)[C@]12CCCCC=C1N(Cc1ccc(Cl)cc1Cl)C(=O)[C@H](CC(=O)NCCCN1CCCC1=O)C2 the results were ssDAF12 agonist -0.9, hcDAF-12 act -1.4, DAX1 inh-2 -0.9 and hgDAF-12 ag -1.1.
For CC(C)NC(=O)CSc1nc(-c2ccccc2)cs1 the results were ssDAF12 agonist -1.1, DAX1 inh-1 4.7*, hcDAF-12 act 1.0, DAX1 inh-2 3.2 and hgDAF-12 ag 10.8*.
For Cc1c(C#N)c(O)n(CCO)c(=O)c1N=Nc1ccc(S(N)(=O)=O)cc1 the results were ssDAF12 agonist -1.9, DAX1 inh-1 0.1, hcDAF-12 act -0.9, DAX1 inh-2 -1.4 and hgDAF-12 ag -1.6.
`CC(C)(C)c1ccc(/C=N/Nc2ccc(C(=O)O)cc2)cc1` gave ssDAF12 agonist -2.5, DAX1 inh-1 -4.5, hcDAF-12 act -5.4, DAX1 inh-2 -1.8 and hgDAF-12 ag -14.6.
`Cc1cc(C(=O)NNc2ccc(F)cc2F)no1` gave ssDAF12 agonist -0.8, DAX1 inh-1 7.6*, hcDAF-12 act -1.6, DAX1 inh-2 0.2 and hgDAF-12 ag -2.3.
Screening COc1ccc2nc(NC(C)=O)sc2c1 returned ssDAF12 agonist -0.3, DAX1 inh-1 0.0, hcDAF-12 act 1.9, DAX1 inh-2 1.5 and hgDAF-12 ag 12.3*.
Cc1ccc2nc(SCC(=O)c3cc(C)n(C)c3C)[nH]c2c1 was read as ssDAF12 agonist -0.4, DAX1 inh-1 0.5, hcDAF-12 act -1.0, DAX1 inh-2 -0.3 and hgDAF-12 ag -0.2.
O=C(Nc1ccccc1)OC1CC2CC1C1CCCC21 (centres undefined) was read as ssDAF12 agonist 0.0, DAX1 inh-1 1.5, hcDAF-12 act 0.3, DAX1 inh-2 3.4 and hgDAF-12 ag 12.3*.

Screens as filed in PubChem.
